Test results: PubChem BioAssay AID1159602 (The Scripps Research Institute Molecular Screening Center, 2016)
In all, about 22,000 compounds went through this assay and about 220 (1%) were called active. Rule as the data show it: active = inhibition above about 35%; inactive = the rest. Only a selection was taken, and actives are over-represented in it overall.

target: Mitogen-activated protein kinase kinase kinase 5 (Homo sapiens) (UniProt Q99683); test: ASK1 kinase inhibitors, primary screen, biochemical, AlphaScreen (AID 1159602); conditions: AlphaScreen MKK6 phosphorylation by ASK1, luminescence; at 7.44 µM; hits give high values;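 also: 0% = median of compound wells and 100% = no enzyme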
Sequence (Q99683 whole entry, looked up): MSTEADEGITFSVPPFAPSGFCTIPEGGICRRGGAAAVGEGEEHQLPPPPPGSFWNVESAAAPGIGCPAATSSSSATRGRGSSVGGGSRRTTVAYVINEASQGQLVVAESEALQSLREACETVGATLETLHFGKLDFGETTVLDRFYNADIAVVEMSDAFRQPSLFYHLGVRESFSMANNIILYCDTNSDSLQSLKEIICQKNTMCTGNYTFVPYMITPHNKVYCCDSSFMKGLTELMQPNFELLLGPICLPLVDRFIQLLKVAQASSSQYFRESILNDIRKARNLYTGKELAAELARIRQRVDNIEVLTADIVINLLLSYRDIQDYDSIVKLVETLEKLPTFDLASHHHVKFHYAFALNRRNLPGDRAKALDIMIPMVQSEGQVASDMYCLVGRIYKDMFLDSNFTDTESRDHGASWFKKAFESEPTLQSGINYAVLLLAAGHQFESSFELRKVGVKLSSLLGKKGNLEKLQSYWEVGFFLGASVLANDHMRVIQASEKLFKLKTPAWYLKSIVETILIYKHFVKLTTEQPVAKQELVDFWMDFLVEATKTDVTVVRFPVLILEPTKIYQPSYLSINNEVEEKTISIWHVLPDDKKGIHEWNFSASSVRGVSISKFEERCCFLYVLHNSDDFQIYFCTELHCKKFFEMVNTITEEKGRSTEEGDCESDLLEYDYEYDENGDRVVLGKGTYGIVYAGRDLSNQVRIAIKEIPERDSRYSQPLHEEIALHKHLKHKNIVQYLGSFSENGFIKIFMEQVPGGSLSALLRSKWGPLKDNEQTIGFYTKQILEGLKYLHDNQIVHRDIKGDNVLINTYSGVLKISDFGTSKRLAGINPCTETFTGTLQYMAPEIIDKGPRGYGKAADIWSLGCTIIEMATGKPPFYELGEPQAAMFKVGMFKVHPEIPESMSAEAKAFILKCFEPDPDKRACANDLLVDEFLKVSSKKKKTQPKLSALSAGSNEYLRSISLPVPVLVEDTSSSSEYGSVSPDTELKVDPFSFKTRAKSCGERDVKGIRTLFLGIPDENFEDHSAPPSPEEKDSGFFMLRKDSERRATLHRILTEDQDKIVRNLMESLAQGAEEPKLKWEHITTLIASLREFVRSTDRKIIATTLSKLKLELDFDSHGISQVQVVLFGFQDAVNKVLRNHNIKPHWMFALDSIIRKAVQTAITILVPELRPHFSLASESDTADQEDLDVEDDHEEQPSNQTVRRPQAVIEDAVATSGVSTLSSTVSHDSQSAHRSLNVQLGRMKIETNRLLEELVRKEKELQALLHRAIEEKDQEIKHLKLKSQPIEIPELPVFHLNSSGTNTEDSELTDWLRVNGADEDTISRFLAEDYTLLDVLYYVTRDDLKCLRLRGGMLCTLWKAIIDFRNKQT

inhibition, inactive:
COc1ccc(CCNc2cc(-c3ccc(OC)cc3)nc(N)n2)cc1 -5.04%, COc1ccc(-c2cc(C(=O)Nc3ccc(N4CCOCC4)cc3)ccn2)cc1 11.5%, c1ccc(-n2cnc3c(NCCN4CCOCC4)nc(Nc4ccc(-n5ccnc5)cc4)nc32)cc1 5.99%, Nc1nc(NCc2cccc(C(F)(F)F)c2)cc(NCc2ccc3c(c2)OCO3)n1 -4.13%, CCCNc1nc(-c2cccc(C(C)=O)c2)nc2nc[nH]c12 6.62%, c1ccc(CN2CCC(Nc3nc(NCc4ccc5c(c4)OCO5)nc4c3ncn4C3CCCCC3)CC2)cc1 24.9%, CCCNc1nc(-c2ccc(C(=O)N3CCN(C)CC3)cc2)nc2c1ncn2C(C)C -4.93%, FC(F)(F)c1ccc(Cn2cnc3c(NCc4nc5ccccc5[nH]4)nc(N4CCOCC4)nc32)cc1 -1.96%, O=C(NCCN1CCOCC1)c1cccc(-c2ccc(N3CCOCC3)nc2)c1 1.42%, Cc1cc(NC2CC2)nc(NCCCN2CCCC2=O)n1 7.09%, O=C(NCc1nc2ccccc2[nH]1)c1cc(N2CCCC2CO)nc2ccccc12 (stereo not drawn) 7.25%, O=C1CCCN1CCCNc1cc(NCc2cccnc2)ncn1 2.26%, CC(=O)Nc1ccc(Nc2cc(C)nc(NCc3ccc4c(c3)OCO4)n2)cc1 5.86%, c1ccc(CNc2nc(Nc3cccnc3)nc3c2ncn3-c2ccccc2)cc1 8.4%, c1ccc2c(c1)OCC(c1cnc3ccc(-c4cn[nH]c4)cc3n1)O2 (stereo not drawn) 14.4%, CC(C)N(CCNC(=O)c1ccnc(Nc2ccc(C(F)(F)F)cc2)c1)C(C)C 7.8%, c1ccc(-n2cnc(-c3ccnc(Nc4ccc(N5CCOCC5)cc4)c3)n2)cc1 9.1%, Nc1cccc(-c2nc(NCCc3ccc(O)cc3)c3ncn(Cc4ccc(C(F)(F)F)cc4)c3n2)c1 3.28%, Nc1cccc(-c2ccc(C(=O)NCc3nc4ccccc4[nH]3)s2)c1 7.11%, Cc1cc(NCc2cccnc2)nc(-c2ccc(C(N)=O)cc2)n1 1.31%, COc1ccc(CCNc2cc(C)nc(NCc3ccc4c(c3)OCO4)n2)cc1 15.4%, CC(C)n1cnc2c(NCc3cccc(C(F)(F)F)c3)nc(Nc3ccc(OC(F)(F)F)cc3)nc21 -3.35%, FC(F)(F)c1ccc(Cn2cnc3c(NC4CCN(Cc5ccccc5)CC4)nc(Nc4nccc5ccccc45)nc32)cc1 7.54%
